# Test results taken from PubChem BioAssay (NCATS).
# Results filed as inconclusive are left out. Entries that show only a call come without a potency. A number with no mark means an inactive call. Calls of active or inactive are those of the source. The call rests on the fitted dose curve; in most records, active means well fitted inhibition curve with a large enough effect; inconclusive means small, poorly fitted or top-dose-only effect; inactive means flat fitted curve, though single readings scatter.
# Molecular target: Glutathione peroxidase 1 (Homo sapiens) (UniProt P07203)
# Assay: Primary qHTS Assay for Inhibitors of Recombinant Selenoprotein Glutathione Peroxidase 1 (GPX1) (AID 1845191)
# Details: recombinant GPX1, GR-coupled NADPH fluorescence, 15 min; series mostly up to 48.8 µM
# In short: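 GR-coupled assay: compounds preincubated 30 min at room temperature with GPX1, then reaction started with CHP; final 10 nM GPX1, 1 mM GSH, 0.5 mM CHP, 0.5 mM NADPH, 100 nM GR, 0.01% BSA, pH 7.5 Tris buffer. NADPH fluorescence (340/450 nm) read at 0 and 15 min.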
# Further: nearly all actives have a fitted effect of over 65% in size.
# Potency means the concentration at half of the fitted maximal effect.
# Glutathione peroxidase 1 (Homo sapiens), sequence (P07203 whole entry, looked up): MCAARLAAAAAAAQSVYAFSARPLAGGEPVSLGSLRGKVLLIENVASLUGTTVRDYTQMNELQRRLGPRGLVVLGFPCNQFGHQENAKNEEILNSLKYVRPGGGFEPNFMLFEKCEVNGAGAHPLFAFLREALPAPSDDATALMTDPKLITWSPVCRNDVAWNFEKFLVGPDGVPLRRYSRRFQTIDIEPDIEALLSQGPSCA
SMILES,Potency,"activity, negative = inhibition"
CCCCC(F)(F)C1(O)CCC2C(CC(=O)C2CCCCCCC(=O)O)O1 (configuration not stated),inactive,
NC(N)=NCCC[C@@H](N)C(=O)N[C@@H](CCCN=C(N)N)C(=O)N1CCC[C@H]1C(=O)N1C[C@H](O)C[C@H]1C(=O)NCC(=O)N[C@@H](Cc1cccs1)C(=O)N[C@@H](CO)C(=O)N1Cc2ccccc2C[C@@H]1C(=O)N1[C@H](C(=O)N[C@@H](CCCN=C(N)N)C(=O)O)C[C@@H]2CCCC[C@@H]21,inactive,
CCCCC(CC)COc1ccc(-c2nc(-c3ccc(OC)cc3)nc(-c3ccc(OCC(CC)CCCC)cc3O)n2)c(O)c1 (configuration not stated),,-11% [at 4.49 µM]
CN[C@@H]1[C@@H](O[C@H]2O[C@H](CO)[C@@H](N)[C@H](O)[C@H]2O)O[C@H]2C[C@@H](N)[C@H](O[C@H]3[C@H](O)[C@@H](O)[C@H](N)C[C@@H]3N)O[C@@H]2[C@@H]1O,inactive,
CC=CC1=C(C(=O)O)N2C(=O)[C@@H](NC(=O)[C@H](N)c3ccc(O)cc3)[C@H]2SC1,7.85 µM (active),
C=C1CC[C@H](O)C/C1=C\C=C1/CCC[C@]2(C)[C@@H]([C@H](C)CC[C@H](O)C(C)(C)O)CC[C@@H]12,inactive,
CCCN1C[C@H](C)[C@@H](O)[C@](C)(O)[C@@H](CC)OC(=O)[C@H](C)[C@@H](O[C@H]2C[C@@](C)(OC)[C@@H](O)[C@H](C)O2)C(C)[C@@H](O[C@@H]2O[C@H](C)C[C@H](N(C)C)[C@H]2O)[C@](C)(O)C[C@H]1C (some centres not stated),inactive,
CCCCCCCCCCCCCCCCCC(=O)NCCCC[C@H](NC(=O)CC[C@@H](NC(=O)[C@H](C)NC(=O)[C@@H](C)O[C@H]1[C@H](O)[C@@H](CO)OC(O)[C@@H]1NC(C)=O)C(N)=O)C(=O)O (some centres not stated),inactive,
O=C(O)C[C@@H]1CC[C@H](NC(=O)Cc2cccs2)B(O)O1,inactive,
CC(C)C[C@H](NC(=O)[C@@H](Cc1c[nH]c2ccccc12)NC(=O)[C@H](Cc1ccc(O)cc1)NC(=O)[C@H](CO)NC(=O)[C@H](Cc1c[nH]c2ccccc12)NC(=O)[C@H](Cc1cnc[nH]1)NC(=O)[C@@H]1CCC(=O)N1)C(=O)N[C@@H](CCCN=C(N)N)C(=O)N1CCC[C@H]1C(=O)NCC(N)=O,inactive,
Cc1ccc(S(=O)(=O)O)cc1,inactive,
CCCCCCCC(=O)N[C@H](CN1CCCC1)[C@H](O)c1ccc2c(c1)OCCO2,inactive,

# Molecular target: Phospholipid hydroperoxide glutathione peroxidase GPX4 (Homo sapiens) (UniProt P36969)
# Assay: Primary qHTS Assay for Inhibitors of Recombinant Selenoprotein Glutathione Peroxidase 4 (GPX4) (AID 1845192)
# Details: recombinant GPX4, GR-coupled NADPH fluorescence, 15 min; series mostly up to 50 µM
# In short: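 GR-coupled assay: recombinant GPX4 preincubated 30 min with compound at room temperature; final 200 nM GPX4, 1 mM GSH, 0.5 mM cumene hydroperoxide, 0.5 mM NADPH, 100 nM GR, 0.01% BSA, pH 7.5 Tris. NADPH fluorescence (340/450 nm) read at 0 and 15 min.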
# Phospholipid hydroperoxide glutathione peroxidase GPX4 (Homo sapiens), sequence (P36969 whole entry, looked up): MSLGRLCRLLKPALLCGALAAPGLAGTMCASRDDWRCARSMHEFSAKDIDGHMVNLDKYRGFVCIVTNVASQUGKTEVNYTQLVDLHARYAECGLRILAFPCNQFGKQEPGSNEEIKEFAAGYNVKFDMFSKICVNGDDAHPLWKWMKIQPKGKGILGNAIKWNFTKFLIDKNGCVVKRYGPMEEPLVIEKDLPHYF
SMILES,Potency,"activity change, negative = inhibition",outcome
CCCC1CC(C(=O)NC(C(C)Cl)C2OC(SC)C(OP(=O)(O)O)C(O)C2O)N(C)C1 (configuration not stated),inactive,,
Cn1c(=O)cc(N2CCC[C@@H](N)C2)n(Cc2cc(F)ccc2C#N)c1=O,inactive,,
CN(CCCCCCN(C)C(=O)Oc1ccc[n+](C)c1)C(=O)Oc1ccc[n+](C)c1,inactive,,
OC(CCN1CCCCC1)(c1ccccc1)C1CCCC1 (configuration not stated),inactive,,
CC(C)OC(=O)CCC/C=C\C[C@@H]1[C@@H](/C=C/[C@@H](O)COc2cccc(C(F)(F)F)c2)[C@H](O)C[C@@H]1O,inactive,,
Clc1ccc(CCCOCCCN2CCCCC2)cc1,inactive,,
CC(OC(=O)NCC1(CC(=O)O)CCCCC1)OC(=O)C(C)C (configuration not stated),inactive,,
COC(=S)NCCn1c([N+](=O)[O-])cnc1C,inactive,,
CC(C)C[C@H]1C(=O)O[C@H](Cc2ccc(N3CCOCC3)cc2)C(=O)N(C)[C@@H](CC(C)C)C(=O)O[C@H](C)C(=O)N(C)[C@@H](CC(C)C)C(=O)O[C@H](Cc2ccc(N3CCOCC3)cc2)C(=O)N(C)[C@@H](CC(C)C)C(=O)O[C@H](C)C(=O)N1C,inactive,,
CC(C)OC(=O)CCC/C=C\C[C@@H]1[C@@H](CC[C@@H](O)CCc2ccccc2)[C@H](O)C[C@@H]1O,,4.91% [at 9.73 µM],
CCCCCCCCCCCCOC(=O)CS(=O)(=O)O,14.1 µM (active),,
CCCCC[C@H](O)/C=C/[C@@H]1[C@@H](C/C=C/CCCC(=O)O)[C@@H](O)C[C@H]1O,inactive,,
CCCCCCCCCCCC(=O)OCN1C(=O)CCc2ccc(OCCCCN3CCN(c4cccc(Cl)c4Cl)CC3)cc21,inactive,,
CO[C@H]1C[C@H](O[C@@H]2[C@H](C)O[C@H](O[C@@H]3/C(C)=C/C[C@@H]4C[C@@H](C[C@]5(C=C[C@H](C)[C@@H](C6CCCCC6)O5)O4)OC(=O)[C@@H]4C=C(C)C(O)[C@H]5OC/C(=C\C=C\[C@@H]3C)[C@]54O)C[C@@H]2OC)O[C@@H](C)[C@@H]1O (some centres not stated),inactive,,
CCC(c1ccccc1)c1c(O)c2ccccc2oc1=O (configuration not stated),inactive,,
CCCCC(=O)O[C@]1(C(=O)COC(C)=O)CC[C@H]2[C@@H]3CCC4=CC(=O)C=C[C@]4(C)[C@H]3[C@@H](O)C[C@@]21C,inactive,,
O=C(O)[C@H]1OC(O)[C@H](O)[C@@H](O)[C@@H]1O (some centres not stated),inactive,,
[2H]N[C@@H](Cc1ccccc1)C(=O)N1CCC[C@H]1C(=O)N[C@@H](CCCNC(=N)N)C(=O)N1CCC[C@H]1C(=O)NCC(=O)NCC(=O)NCC(=O)NCC(=O)N[C@@H](CC(N)=O)C(=O)NCC(=O)N[C@@H](CC(=O)O)C(=O)N[C@@H](Cc1ccccc1)C(=O)N[C@@H](CCC(=O)O)C(=O)N[C@@H](CCC(=O)O)C(=O)N[C@H](C(=O)N1CCC[C@H]1C(=O)N[C@@H](CCC(=O)O)C(=O)N[C@@H](CCC(=O)O)C(=O)N[C@@H](Cc1ccc(O)cc1)C(=O)N[C@@H](CC(C)C)C(=O)O)[C@@H](C)CC,,,inactive [at 9.73 µM]
C[N+]1(C)[C@@H]2CC(OC(=O)C(O)(c3cccs3)c3cccs3)C[C@H]1[C@H]1O[C@@H]12 (some centres not stated),inactive,,
N#Cc1c(N2C[C@@H]3NCCO[C@H]3C2)c(F)cc2c(=O)c(C(=O)O)cn(C3CC3)c12,inactive,,

SMILES,Potency,"activity change, negative = inhibition",outcome
O=C(OCCN(CCO)CCO)c1ccccc1O,inactive,,
CC1=CC(O)CC(C)(C)C1/C=C/C(C)=C/C=C/C(C)=C/C=C/C=C(C)/C=C/C=C(C)/C=C/C1=C(C)CC(O)CC1(C)C (configuration not stated),12.6 µM (active),,
O=C1CCC(C(=O)O)N1 (configuration not stated),inactive,,
O=C(OC[C@H]1O[C@@H](OC(=O)c2cc(O)c(O)c(O)c2)[C@H](O)[C@@H](OC(=O)c2cc(O)c(O)c(O)c2)[C@@H]1O)c1cc(O)c(O)c(O)c1,inactive,,
CC[C@H]1OC(=O)[C@H](C)[C@@H](O[C@H]2C[C@@](C)(OC)[C@@H](O)[C@H](C)O2)[C@H](C)[C@@H](O[C@@H]2O[C@H](C)C[C@H](N(C)C)[C@H]2O)C(C)(O)C[C@@H](C)/C(=N\OCOCCOC)[C@H](C)[C@@H](O)[C@]1(C)O (some centres not stated),inactive,,
C=C1/C(=C/C=C2\CCC[C@]3(C)[C@@H]([C@H](C)CCCC(O)(C(F)(F)F)C(F)(F)F)CC[C@@H]23)C[C@@H](O)C[C@@H]1O,14.1 µM (active),,
OC(c1ccccc1)(c1ccccc1)C12CC[N+](CCOCc3ccccc3)(CC1)CC2,inactive,,
CCCCCCCCCC(=O)OC1(c2ccc(Cl)cc2)CCN(CCCC(=O)c2ccc(F)cc2)CC1,inactive,,
CCCCC(F)(F)C1(O)CCC2C(CC(=O)C2CCCCCCC(=O)O)O1 (configuration not stated),inactive,,
NC(N)=NCCC[C@@H](N)C(=O)N[C@@H](CCCN=C(N)N)C(=O)N1CCC[C@H]1C(=O)N1C[C@H](O)C[C@H]1C(=O)NCC(=O)N[C@@H](Cc1cccs1)C(=O)N[C@@H](CO)C(=O)N1Cc2ccccc2C[C@@H]1C(=O)N1[C@H](C(=O)N[C@@H](CCCN=C(N)N)C(=O)O)C[C@@H]2CCCC[C@@H]21,inactive,,
CCCCC(CC)COc1ccc(-c2nc(-c3ccc(OC)cc3)nc(-c3ccc(OCC(CC)CCCC)cc3O)n2)c(O)c1 (configuration not stated),,-23.8% [at 4.52 µM],
CN[C@@H]1[C@@H](O[C@H]2O[C@H](CO)[C@@H](N)[C@H](O)[C@H]2O)O[C@H]2C[C@@H](N)[C@H](O[C@H]3[C@H](O)[C@@H](O)[C@H](N)C[C@@H]3N)O[C@@H]2[C@@H]1O,inactive,,
CC=CC1=C(C(=O)O)N2C(=O)[C@@H](NC(=O)[C@H](N)c3ccc(O)cc3)[C@H]2SC1,inactive,,
C=C1CC[C@H](O)C/C1=C\C=C1/CCC[C@]2(C)[C@@H]([C@H](C)CC[C@H](O)C(C)(C)O)CC[C@@H]12,14.1 µM (active),,
CCCN1C[C@H](C)[C@@H](O)[C@](C)(O)[C@@H](CC)OC(=O)[C@H](C)[C@@H](O[C@H]2C[C@@](C)(OC)[C@@H](O)[C@H](C)O2)C(C)[C@@H](O[C@@H]2O[C@H](C)C[C@H](N(C)C)[C@H]2O)[C@](C)(O)C[C@H]1C (some centres not stated),inactive,,
CCCCCCCCCCCCCCCCCC(=O)NCCCC[C@H](NC(=O)CC[C@@H](NC(=O)[C@H](C)NC(=O)[C@@H](C)O[C@H]1[C@H](O)[C@@H](CO)OC(O)[C@@H]1NC(C)=O)C(N)=O)C(=O)O (some centres not stated),inactive,,
O=C(O)C[C@@H]1CC[C@H](NC(=O)Cc2cccs2)B(O)O1,inactive,,
CC(C)C[C@H](NC(=O)[C@@H](Cc1c[nH]c2ccccc12)NC(=O)[C@H](Cc1ccc(O)cc1)NC(=O)[C@H](CO)NC(=O)[C@H](Cc1c[nH]c2ccccc12)NC(=O)[C@H](Cc1cnc[nH]1)NC(=O)[C@@H]1CCC(=O)N1)C(=O)N[C@@H](CCCN=C(N)N)C(=O)N1CCC[C@H]1C(=O)NCC(N)=O,inactive,,
Cc1ccc(S(=O)(=O)O)cc1,inactive,,
CCCCCCCC(=O)N[C@H](CN1CCCC1)[C@H](O)c1ccc2c(c1)OCCO2,inactive,,
